Screen size: about 360,000 compounds; about 11,000 (3.1%) were called active. This excerpt belongs to a sample that is enriched for actives. Values without a mark were called inactive. Cut-off read from the data, not from the text of the source: active = activity change below about -30%; inactive = the rest.
% is set by controls: 0 for no effect and ±100 for the full control effect.

In the experiment the target is D(1A) dopamine receptor (Homo sapiens) (UniProt P21728). The experiment is described as follows: Antagonist of Human D 1 Dopamine Receptor: qHTS. To be noted: HEK293 TREx D1 cells, calcium flux, dopamine EC80; at 10 µM; stronger effect = lower value. Put shortly: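 Tetracycline-induced HEK293 Trex D1 cells, force-coupled to calcium, dye-loaded; compounds added and read 180 s, then EC80 dopamine added and calcium flux tracked kinetically another 180 s.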
Chain of D(1A) dopamine receptor (Homo sapiens) (P21728 whole entry, looked up): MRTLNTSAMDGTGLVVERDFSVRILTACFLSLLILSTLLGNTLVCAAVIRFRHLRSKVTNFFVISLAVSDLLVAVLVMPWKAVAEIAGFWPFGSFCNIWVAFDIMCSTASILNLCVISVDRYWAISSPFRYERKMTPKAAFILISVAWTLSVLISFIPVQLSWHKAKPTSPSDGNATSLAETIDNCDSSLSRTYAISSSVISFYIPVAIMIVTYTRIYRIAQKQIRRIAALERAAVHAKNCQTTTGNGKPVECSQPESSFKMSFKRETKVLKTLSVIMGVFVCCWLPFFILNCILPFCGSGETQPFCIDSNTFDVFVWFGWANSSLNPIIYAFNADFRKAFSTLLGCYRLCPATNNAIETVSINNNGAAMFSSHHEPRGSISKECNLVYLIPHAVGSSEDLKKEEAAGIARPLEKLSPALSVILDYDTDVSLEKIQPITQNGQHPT
Background: qHTS replaces the single test concentration by a dilution series.
With `Cc1ccc2nc(-c3ccc(SCC(=O)Nc4cc(C)on4)nc3)[nH]c2c1`, the activity change, negative = inhibition is -40.5% (active).
Under `COC(=O)c1ccc(NC(=O)c2cnn(-c3ccc(Cl)cc3)c2C2CCN(C(=O)OC(C)(C)C)CC2)cc1` stands 8.43%; under `Cc1ccc(C2c3[nH]c4ccccc4c3CCN2C(=O)c2cccc(C)c2)cc1` (stereo unspecified), -0.549%; under `CCOC(=O)c1c(NC(=O)c2ccc(S(=O)(=O)N(C)CC3CCCO3)cc2)sc2c1CC(C)(C)NC2(C)C` (stereo unspecified), -2.75%.
The figure for `COc1ccc(CNC(=O)C2CCN(S(C)(=O)=O)CC2)cc1` is -17.7%.
With `CCOC(=O)C1CCCN(C(=O)c2cncc(Br)c2)C1` (stereo unspecified), the activity change, negative = inhibition was -9.23%.
As to `Cc1cc(C)c2nc(NC(=O)C3CCCO3)sc2c1` (stereo unspecified), the activity change, negative = inhibition is -5.2%.
The figure for `Cc1ccc(S(=O)(=O)N(CC(=O)Nc2ccc(Cl)cc2Cl)c2ccccc2C)cc1` is -14.7%; for `CCC(C)NC(=O)c1ccc(N2CCC3(CC2)OCCO3)c([N+](=O)[O-])c1` (stereo unspecified) it is -7.67%.
Take `COc1ccc(F)cc1S(=O)(=O)NCC(c1ccc2c(c1)OCO2)N1CCN(C)CC1` (stereo unspecified): the activity change, negative = inhibition is -2.95%.
Turning to `COc1cccc2cc(-c3nc(Cl)c4c5c(sc4n3)CC(C)CC5)c(=O)oc12` (stereo unspecified), the activity change, negative = inhibition is 7.27%.
The figure for `O=C(CSc1nnc(Nc2ccccc2F)s1)NC1CCCC1` is -3.18%; for `NS(=O)(=O)c1ccc(CCNC(=O)CCCCCn2c(=O)[nH]c3ccccc3c2=O)cc1` it is 5.32%.
Under `O=C(Nc1ccccc1)OCc1cc(-c2ccc(Cl)cc2)on1` stands -32.2% (active); under `Cc1ccc(CN(C(=O)COc2ccc(Cl)cc2C)C2CCS(=O)(=O)C2)o1` (stereo unspecified), -2.94%; under `CC(C)c1ccc(NC(=O)c2ccc(Cn3nc(N4CCN(c5ccccc5)CC4)ccc3=O)o2)cc1`, -6.07%.
Under `Cc1cc(-c2ccccc2)n2nc(-c3ccccc3)cc2n1` stands 5.34%.
In the case of `Cc1cc2oc(C(=O)N(Cc3ccc(Cl)cc3)Cc3ccco3)c(C)c2cc1Cl`, the activity change, negative = inhibition was -1.03%.
Regarding `CCOC(=O)C1CCCN(C(=O)c2ccc(-n3ccc4ccccc43)s2)C1` (stereo unspecified), the activity change, negative = inhibition is -9.46%.
The figure for `COc1ccc(C2CC(=O)NC(=O)C2)cc1` is 6.98%; for `Fc1ccc(-c2nn(-c3ccccc3Cl)c3c2cnc2ccccc23)cc1` it is 15%; for `Cc1ccc(C)c(N2CCN(C(=O)Cn3nc(C)c4sc5ccccc5c4c3=O)CC2)c1` it is 5.73%.
Under `COc1ccc(NC(=O)C2=NNC(=O)CC2)cc1S(=O)(=O)N1CCCCC1` stands -34.7% (active).
For the compound `CCOc1cc(-c2noc(CCCC(=O)NC3CCCCC3)n2)ccc1OC`, the activity change, negative = inhibition is -2.32%.
The figure for `CC(=O)Nc1ccc(OC(=O)COc2ccc(Br)cc2)cc1` is -21.3%; for `Cc1ccc(NC(=O)Nc2ccc3oc(C)nc3c2)cc1` it is -1.61%; for `Clc1ccc(-c2cc(COc3ccccc3)no2)cc1Cl` it is 1.76%.
Regarding `CSc1ncccc1C(=O)NCc1ccccc1Cl`, the activity change, negative = inhibition is -34.3% (active).
Under `COc1ccc(-n2c(=O)c3c(c4cc(OC)ccc4n3C)n(Cc3cccc(C)c3)c2=O)cc1` stands 4.47%; under `COc1ccc(CN2C(=O)C(NC(=O)c3cccc(C)c3)(C(F)(F)F)N=C2c2ccccc2)cc1` (stereo unspecified), 2.79%.
Take `Cc1ccc(NC(=O)CN2C(=O)C(c3ccc(F)cc3)=NC23CCCCCC3)c(C)c1`: the activity change, negative = inhibition is 2.24%.
On to `CC(=O)Nc1ccc(NC(=S)NC(=O)c2ccc([N+](=O)[O-])c(C)c2)cc1`, for which the activity change, negative = inhibition is -2.38%.
With `Oc1ccc(-c2csc(Nc3cccnc3)n2)cc1`, the activity change, negative = inhibition was -30.4% (active).
Take `Cn1nnnc1SCCNCc1ccc(Cl)c(Cl)c1`: the activity change, negative = inhibition was -61.6% (active).
Turning to `COc1ccc(Cl)cc1C(=O)OCC(=O)NCc1cccs1`, the activity change, negative = inhibition was -19.7%.
Under `COc1cc(OC)c(-n2c(C)cc(C=O)c2C)cc1Cl` stands 14.6%; under `Cc1nc(-c2ccc(F)cc2)c(CC(=O)Nc2cccc(S(=O)(=O)N3CCOCC3)c2)s1`, 4.46%.
The figure for `COc1cccc(COc2ccc(N(C)S(=O)(=O)c3ccccc3)cc2)c1` is -1.51%.
The figure for `CN(C)CCCn1c(SCCN2C(=O)c3ccccc3C2=O)nc2ccccc2c1=O` is -51.8% (active); for `COc1ccc(OC)c(NC(=O)/C=C/c2ccc(C)o2)c1` it is -17.2%.
As to `Cc1ccc(-n2c(C)cc(/C=N/Nc3ccc([N+](=O)[O-])cn3)c2C)c(C)c1`, the activity change, negative = inhibition was -44.1% (active).
Under `COc1cccc(CNC(=O)C2CCC(CNS(=O)(=O)c3cccs3)CC2)c1` (stereo unspecified) stands -1.65%; under `Cc1cc(O)c(C(c2ccccc2)N2CCN(c3ccccc3F)CC2)c(=O)n1Cc1ccco1` (stereo unspecified), -28.1%; under `COc1cc(NC(=O)CN2CCN(S(=O)(=O)c3ccc(Br)cc3)CC2)cc(OC)c1`, -5.38%.
Take `CCOc1ccc(NC(=O)C(C)N2C(=O)c3ccccc3C2=O)cc1` (stereo unspecified): the activity change, negative = inhibition is -42.7% (active).
With `O=C(NCc1ccco1)/C(=C/c1cccc([N+](=O)[O-])c1)NC(=O)c1ccco1`, the activity change, negative = inhibition is -9.94%.
The figure for `CC(C)CNc1ncnc2c1cnn2Cc1ccc(Cl)cc1` is 3%; for `CCn1cc(C(=O)NCCc2ccccc2)c(=O)c2cc(S(=O)(=O)N3CCCCCC3)ccc21` it is -7.94%; for `O=C(Nc1ccc2c(c1)OCO2)c1cc(-c2cccc(Cl)c2)on1` it is -3.15%.
The figure for `CCCCN(CC)CCCNC(=O)c1nn(C)c2c1CS(=O)(=O)c1ccccc1-2` is 4.54%.
The figure for `COc1ccc(Cn2cc(C(=O)c3ccc(C)cc3)c(=O)c3cc(OC)c(OC)cc32)cc1` is -0.034%; for `O=C(CCN1C(=O)[C@H]2CC=CC[C@H]2C1=O)NCc1nc(-c2ccccc2)no1` it is -34.2% (active); for `CCn1c2ccccc2c2cc(CN3CCN(Cc4cccc(Cl)c4)CC3)ccc21` it is -24.4%.
`O=[N+]([O-])c1ccccc1OCCCCN1CCCCC1`: the activity change, negative = inhibition is -54.3% (active).
In the case of `CCN(c1ccc(Cl)cc1)S(=O)(=O)c1nnc(NC(=O)c2ccco2)s1`, the activity change, negative = inhibition was -1.57%.
The figure for `Cc1ccc(Nc2nnc(-c3ccc(C)c(S(=O)(=O)N4CCCCC4)c3)c3ccccc23)cc1` is -4.3%.

The values are drawn from PubChem BioAssay AID504652 (National Center for Advancing Translational Sciences (NCATS), 2011).
